Compound activity (PubChem BioAssay)
ST2 inh: inhibitors of human ST2 (IL1RL1) binding to IL-33, primary screen, biochemical, AlphaLISA; Interleukin-1 receptor-like 1 (Homo sapiens), Q01638; AlphaLISA ST2-Fc/biotin-IL-33 interaction, 1 h; inhibition, % for hits at 17 µM; 2.3% of 78,000 active; AID 1259354, 2018; in the data active = inhibition above about 30%
Target sequence (Q01638 whole entry, looked up): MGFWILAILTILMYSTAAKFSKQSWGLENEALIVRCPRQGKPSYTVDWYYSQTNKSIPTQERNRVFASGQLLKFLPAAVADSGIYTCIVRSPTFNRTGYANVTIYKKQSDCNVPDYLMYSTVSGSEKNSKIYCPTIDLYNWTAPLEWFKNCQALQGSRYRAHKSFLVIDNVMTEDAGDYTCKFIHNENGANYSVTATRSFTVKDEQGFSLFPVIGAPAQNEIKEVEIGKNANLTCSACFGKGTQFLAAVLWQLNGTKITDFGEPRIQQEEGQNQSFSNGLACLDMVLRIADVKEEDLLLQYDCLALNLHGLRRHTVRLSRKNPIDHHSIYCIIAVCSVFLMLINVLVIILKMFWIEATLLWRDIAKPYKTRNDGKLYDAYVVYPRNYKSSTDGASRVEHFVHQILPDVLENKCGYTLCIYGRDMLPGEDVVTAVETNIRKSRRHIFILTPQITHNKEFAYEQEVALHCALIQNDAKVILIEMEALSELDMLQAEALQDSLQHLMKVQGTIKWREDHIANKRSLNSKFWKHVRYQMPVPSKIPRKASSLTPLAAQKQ
The depositor's hits bear a star; i = inactive; ! = a repeat was not active. Many of the other results were omitted from the sample, so hits are more common in it than they were.

SMILES	ST2 inh
Cc1ccc(/C=C(\C#N)c2nc(-c3ccc(C)cc3)cs2)cc1	54%*
CC(=O)NCCn1cnc(-c2ccccc2)c1-c1cccn1-c1cccnc1	i
CN(C)c1nc2c(c(=O)[nH]1)CCN(C(=O)c1cccc(-c3cn[nH]c3)c1)C2	i
O=C(C1CCCO1)N1CCOc2c(O)cc(-c3csc4ccccc34)cc2C1 (stereo not drawn)	i
COc1ccc(OC)c(NS(=O)(=O)c2ccc(NS(=O)(=O)c3ccc(C)cc3)cc2)c1	i
O=C1CCCN1C1CCCN(S(=O)(=O)CCOc2ccc(F)cc2)C1 (stereo not drawn)	i
COc1cc(NC(=O)C(C(C)C)N2C(=O)c3ccccc3C2=O)c(OC)cc1Cl (stereo not drawn)	41%*
COc1ccc(C(Nc2cc(C)ccn2)c2ccc3ccc(C)nc3c2O)cc1OC (stereo not drawn)	i
Cc1ccc(C2=N/C(=C\c3ccc([N+](=O)[O-])cc3)C(=O)O2)cc1[N+](=O)[O-]	i
COc1ccc(OC)c(NC(=O)CN(c2cc(OC)ccc2OC)S(C)(=O)=O)c1	i
COc1ccc(CN2CCCCCC2)cc1	i
COCC(=O)Nc1cc(C(=O)N2CCCC(c3ccccc3C)C2)cc2nc(-c3cccnc3)n(C)c12 (stereo not drawn)	i
CN(c1ccccc1)c1ncnc(N)c1[N+](=O)[O-]	i
O=c1oc(-c2ccccc2[N+](=O)[O-])nc2ccc(I)cc12	i
O=C1CN(C(=O)c2nn(Cc3ccccc3)c3c2CN(C(=O)CCc2cccs2)CC3)CCN1	i
Cc1cc([N+](=O)[O-])nn1CCCC(=O)Nc1sc2c(c1C#N)CCC2	i
O=C(O)C1(O)CCN(c2cnc3ccccc3n2)CC1	i
CC(=O)NC1=NC(=O)/C(=C/c2ccc(-c3cccc(Cl)c3)o2)S1	i
Cc1ccc(C)n1-c1ccc(C(=O)O)c(C(=O)O)c1	88%*
COc1cc(/C=C2\SC(c3ccc(C)cc3)=NC2=O)ccc1O	62%*
Cc1ccccc1NC(=NS(=O)(=O)c1ccccc1)c1ccccc1	i
CCSC1=N/C(=C\c2ccc(C)s2)C(=O)S1	57%*
CC(=O)N1CCn2c3c(c4cc(C)ccc42)CCCC31 (stereo not drawn)	i
COc1ccc(OC)c(NS(=O)(=O)c2ccc(NS(=O)(=O)c3ccc(F)cc3)cc2)c1	i
O=C(O)c1cc(N2CCC(N3CCCC(C(=O)NC4CC4)C3)CC2)nc2ccccc12 (stereo not drawn)	i
SMILES	ST2 inh
CC(C)n1c(-c2ccccc2)csc1=Nc1ccccc1	70%*
CCOC(=O)c1ccc(Nc2ncnc3c2cnn3-c2ccc(Cl)cc2)cc1	i
N#CCC(N)=Nc1sc2c(c1C#N)CCCC2	i
O=S(=O)(c1ccccc1)c1cccc(S(=O)(=O)N2CCOCC2)c1	i
CCOc1ccc(-c2csc(NC(=O)c3ccc(OC)c(OC)c3)n2)cc1	i
C=CCn1c(SCC(=O)Nc2ccccc2[N+](=O)[O-])nc2sc(CC)cc2c1=O	30%*
Cc1cc(Oc2ccccc2F)c(F)cc1[N+](=O)[O-]	31%*
COc1ccccc1C1CC(c2ccccc2)=NN1C(=O)c1ccccc1 (stereo not drawn)	i
CC1=C(C(=O)Nc2ccccc2C)C(c2ccncc2)n2nc(SCc3ccccc3)nc2N1 (stereo not drawn)	33%*
Cc1ccc2c(c1)C(c1ccccc1Cl)CC(=O)N2 (stereo not drawn)	i
Cc1ccc(S(=O)(=O)Nc2ccccc2-c2ccccc2)cc1	i
C=C(C)COc1ccccc1C(=O)NC(CC)c1nc(C)no1 (stereo not drawn)	i
COc1ccc(Cn2cc(C(=O)N(C)Cc3ccon3)nn2)cc1	i
O=[N+]([O-])c1cccc2ccc(N3CCCCC3)nc12	30%*
O=C(Nc1cccc([N+](=O)[O-])c1)c1ccccc1F	i
C=CCc1cc(/C=C2\C(=O)NC(=O)N(c3ccc(OC)cc3)C2=O)cc(OC)c1O	i
CSCC(=O)N1CCC(CCC(=O)Nc2ccc(F)c(Cl)c2)CC1	i
O=C(NCCNC(=O)c1ccncc1)c1ccncc1	i
Nc1c(C(=O)Nc2ccccc2)sc2nc3c(cc12)CCCCC3	i
COC(=O)c1ccc(C(=O)Nc2nc3ccc4sc(C)nc4c3s2)cc1	36%*
O=C(COc1ccc([N+](=O)[O-])cc1)NCc1ccccc1	i
CC(C)N(CCCNC(=O)C1CCCN1c1nnc(N2CCCC2=O)s1)Cc1ccccc1 (stereo not drawn)	34%*
CC(C)Oc1cccc(C(=O)Nc2ccc(-c3nc4ncccc4o3)cc2)c1	32%*
COc1ccccc1NC1=CC(=O)CC(c2ccccc2)C1 (stereo not drawn)	i
CCc1nnc(NC(=O)c2sc3nc4c(cc3c2N)CCCCC4)s1	i
SMILES	ST2 inh
CCSc1nc2c(c(=O)n1-c1ccc(C)cc1)SCC2	33%*!
COc1ccc(-c2c3c(=O)n(C)c(=O)n(C)c3cn2Cc2ccccc2)cc1	i
Cc1cccc(NC(=O)CN2C(=O)C3CCCCN3c3ccc(S(=O)(=O)N4CCCCC4)cc32)c1 (stereo not drawn)	i
C=CCSc1nnc2c(n1)OC(c1cccc(OC)c1OC)Nc1ccccc1-2 (stereo not drawn)	i
Cc1ccccc1-c1nc2cc(NC(=O)c3ccc4c(c3)OCCO4)ccc2o1	i
NC(=O)c1ccc(N2CCN(Cc3cccc(-n4cccn4)c3)CC2)nc1	i
CCOC(=O)C(C)Oc1cc2c(C)cc(=O)oc2cc1Cl (stereo not drawn)	i
CCC(=O)N1CCc2cc(S(=O)(=O)NC(C(=O)NCc3cccs3)C(C)C)ccc21 (stereo not drawn)	i
CCc1ccc(C(=O)c2c[nH]c3ccc(C)cc3c2=O)cc1	i
CCCc1nc(NCc2cc(-c3ccccc3F)no2)c2cnn(C)c2n1	i
CCc1ccc(S(=O)(=O)N(CC)CC)cc1	i
O=C(O)C1CC=CCC1C(=O)Nc1ccc2c(c1)OCO2 (stereo not drawn)	i
CN(C)c1ccc(C2N(C(=O)c3ccccc3)CCN2S(=O)(=O)c2ccccc2)cc1 (stereo not drawn)	i
COc1ccccc1C1CC(=O)N2CN(c3ccc(F)cc3)CSC2=C1C#N (stereo not drawn)	i
Cc1cc(C)c(S(N)(=O)=O)c(C)c1	i
COc1ccc(/C=C2\N=C(c3cccc(I)c3)OC2=O)cc1	31%*
COc1ccc(C2CC(=O)N(C)C3=C2C(=O)CC(C)(C)C3)cc1 (stereo not drawn)	i
CCOC(=O)Cn1c(=O)n(-c2ccc(F)cc2)c2nc(-c3ccc(C)cc3)nc(C(N)=O)c21	i
CCOc1ccc(N=CNc2ccc(OCC)cc2)cc1	i
CCc1cnc(N2CCn3nc(C(=O)NCc4ccccn4)cc3C2)nc1	i
CCCCN(C)C(=O)c1cn(CC)c2ccc(S(=O)(=O)N3CCCCC3)cc2c1=O	i
CC(=O)N[C@H]1CC[C@]2(C)CC[C@@H]([C@H](C)C(=O)NC3CCCC3)[C@H](O)[C@H]2[C@@H]1C	i
COCC1(NC(=O)CC2CNCCO2)CCCC1 (stereo not drawn)	i
O=C(NCCCO)/C(=C/c1ccc2c(c1)OCO2)NC(=O)c1ccccc1Cl	i
O=[N+]([O-])c1ccc2nc(CSc3nc4ccccc4o3)[nH]c2c1	i
CCOc1cc2c(cc1OCC)C(c1ccc(Br)cc1)OC(=O)C2 (stereo not drawn)	i
